Assay outcomes deposited in PubChem by National Center for Advancing Translational Sciences (NCATS).
An excerpt weighted towards active compounds, which were near 19% of everything screened.
ELG1 DNA repair – qHTS screen for small molecules that inhibit ELG1-dependent DNA repair in human embryonic kidney (HEK293T) cells expressing luciferase-tagged ELG1; HEK293T ELG1-luciferase reporter, luminescence, 16 h; DNA damage induced by 5-fluorouridine; 2.3% of 330,000 active; Potency, µM (top dose mostly 46.1 µM), actives largely listed as inhibitors; note: nearly all actives have a fitted effect of over 55% in size
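Step one: seed 2,000 cells per well. Step two: pin-transfer compound or DMSO alongside 5-fluorouridine. Step three: incubate 16 hr, 37 °C, 5% CO2. Step four: add ONE-Glo, wait 30 min, read luminescence.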
HT1080NT lethal – qHTS for induction of synthetic lethality in tumor cells producing 2HG: qHTS for the HT-1080-NT fibrosarcoma cell line; Potency, µM (titrated, usually from 46.1 µM), most hits filed as cytotoxic; HT-1080-NT fibrosarcoma viability, CellTiter-Glo ATP luminescence, 48 h; 1.6% of 360,000 active;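 note: NT is the 2HG producing partner of a matched IDH1 knockdown line; nearly all actives have a fitted effect of over 55% in size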
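Viability by CellTiter-Glo luminescence after 48 h compound exposure at 37C of HT-1080-NT cells (750/well, RPMI, 5% FBS). % activity scaled between DMSO wells and medium-only wells, then curve-fitted and categorized by curve class.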
HT1080 IDH1KD tx – qHTS for induction of synthetic lethality in tumor cells producing 2HG: qHTS for the HT-1080-IDH1KD cell line; HT-1080 IDH1 knockdown viability, ATP luminescence, 48 h; AID 686971, 2013; Potency, µM (highest dose often 46.1 µM), usual class: cytotoxic; 2% of 360,000 active
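HT-1080-IDH1KD cells (IDH1 knocked down), 750/well in RPMI with 5% FBS, treated with compound 48 h at 37 degrees C. Viability by CellTiter-Glo luminescence, normalised to DMSO and no-cell wells; concentration-response curves classed.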
IL-1B inflam inh – qHTS for Inhibitors of Inflammasome Signaling: IL-1-beta AlphaLISA Primary Screen. 4.7% of 360,000 active. THP-1 LPS/ATP IL-1B secretion, AlphaLISA, 16 h; hits give low values. AID 743279, 2014. activity change, % at 57.5 µM; in the data active = activity change below about -50%; inconclusive = mostly about -30% to -49%
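THP-1 cells pretreated 1 hr with compounds (up to 57.5 uM final), then stimulated with LPS (250 ng/mL final) plus ATP (1.25 mM final); secreted IL-1B measured by AlphaLISA after 16 hr, decreased signal indicating inhibition.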
DT40 TDP1 CPT – qHTS for Inhibitors of human tyrosyl-DNA phosphodiesterase 1 (TDP1): qHTS in cells in presence of CPT | chicken DT40 Tdp1-/-;hTDP1 cells + 20 nM CPT, ATP luminescence, 48 h | Potency, µM (titrated, usually from 46.2 µM), actives largely listed as inhibitors | 12% of 420,000 active | AID 686979, 2013; note: nearly all actives have a fitted effect of over 55% in size
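Chicken DT40 Tdp1-/- cells stably complemented with human TDP1 were seeded at 400 cells/well in medium containing 20 nM camptothecin, exposed to pin-transferred compounds, and grown at 37 °C for at least 48 hr. Viability was read as ATP luminescence.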
TDP1 cell noCPT – qHTS for Inhibitors of human tyrosyl-DNA phosphodiesterase 1 (TDP1): qHTS in cells in absence of CPT. Potency, µM (titrated, usually from 46.2 µM), most hits filed as inhibitors. DT40 Tdp1-/- hTDP1 cells, no CPT, ATP luminescence, 48 h. AID 686978, 2013. 15% of 420,000 active; note: nearly all actives have a fitted effect of over 55% in size
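DT40 Tdp1-/-;hTDP1 cells, no CPT (DMSO vehicle only), 400 cells/well; compounds pin-transferred; ≥48 hr, 37 °C; CellTiter-Glo 30 min RT dark, luminescence read.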
A number is an active result; n = inactive; u = inconclusive; x = not tested or not shown; ! = not confirmed by another sample; [ ] = another dose, or the depositor's remark. Unless noted, calls come from the whole dose curve; as a rule, active = well fitted curve in the direction sought with a large enough effect; inconclusive = small, poorly fitted or top-dose-only effect, or another doubt; inactive = no such curve, though single readings can be large; an effect the other way counts as inactive or inconclusive.

SMILES | ELG1 DNA repair | HT1080NT lethal | HT1080 IDH1KD tx | IL-1B inflam inh | DT40 TDP1 CPT | TDP1 cell noCPT
CCCN1CCc2c(sc3nc(SC)n(-c4ccccc4)c(=O)c23)C1 | u | n | n | u | 6.5µM | 5.8µM
COc1ccc(CN(C(=O)c2oc3cc(C)ccc3c2C)C2CCS(=O)(=O)C2)cc1OC (centres undefined) | 13µM | n | n | n | n | u
CCCn1c(SCC(=O)Nc2cc(Cl)ccc2OC)nc(O)cc1=O | n | n | n | n | n | n
COc1cc(C2c3c(oc4ccc(F)cc4c3=O)C(=O)N2c2nc(C)c(C)s2)cc(OC)c1OC (centres undefined) | x | x | x | x | n | n
O=C(NCCc1cccs1)c1ccc(CS(=O)Cc2ccc(Cl)cc2)o1 (centres undefined) | n | n | n | n | u | n
COc1cc(NC(=O)c2cccs2)c(C(=O)OCC(=O)c2cc(C)n(-c3ccccc3)c2C)cc1OC | u | n | n | n | u | 21µM
Cc1csc(NC(=O)CCCc2cccs2)n1 | n | n | n | n | n | u
Cc1ccccc1NC(=O)Cc1nc(COC(=O)c2ccc(Cl)c(S(N)(=O)=O)c2)cs1 | 5.2µM | n | n | n | u | u
CC(Sc1nnc(COc2ccc(Cl)cc2)o1)C(=O)Nc1ccc(N2CCOCC2)cc1 (centres undefined) | n | n | n | n | n | n
Cc1nc2c3cc(F)ccc3n(Cc3ccc(F)cc3)c2s1 | n | n | u | n | u | 8.2µM
CCN1CCN(c2ccc(S(=O)(=O)N3CCOCC3)cc2NC(=O)c2sccc2C)CC1 | n | n | n | n | n | n
CC(c1nc2ccccc2[nH]1)N(C(=O)Cc1csc2ccccc12)c1cccnc1 (centres undefined) | x | n | n | n | u | u
Cn1nc(C(=O)Nc2cc(F)ccc2F)c2c1-c1ccccc1SC2 | x | x | x | x | n | u
O=C1C(=Cc2ccccn2)CCc2ccccc21 | x | u | u | -108 | 15µM | 4.1µM
Cc1ccc2nc(SCC(=O)N3CCOc4ccc(CN5C[C@@H](C)O[C@@H](C)C5)cc4C3)[nH]c2c1 | x | x | x | x | n[9.04 µM] | u
COc1ccccc1-c1cncnc1N1CCN(C)CC1 | x | x | x | x | n | n
CN(Cc1ccccc1)C(=O)c1cccc(NC(=O)Cc2ccc(NC(=O)C3CCCN(C(=O)C4CCCCC4)C3)cc2)c1 (centres undefined) | x | n | n | n | 16.4µM | u
COC(=O)c1ccc(C(=O)Nc2cc(Cl)ccc2Cl)cc1NC(=O)c1ccc(N(C)C)cc1 | n | n | n | n | 26µM | u
Cc1oc(-c2cccc(Cl)c2)nc1CSCC(=O)O | n | n | n | n | 16µM! | 29µM!
COc1cc(OC)nc(Nc2nc(C(N)c3ccccc3)cs2)n1 (centres undefined) | x | n | n | -56 | u | u
Cc1nn(-c2ccccc2)c(N2CCCC2)c1/C=N/Nc1ccc(S(N)(=O)=O)cc1[N+](=O)[O-] | u | n | n | n | 16µM | 15µM
COc1cccc(-c2nc(CS(=O)(=O)CC(=O)NCCC(C)C)c(C)o2)c1 | u | n | n | n | u | n
CCOc1ccccc1N1CCN(C(=O)c2cc3c(C)cc(C)cc3[nH]2)CC1 | n | u | u | u | u | 23.1µM
CC(NC(=O)COC(=O)C1CCN(c2ccc(C(F)(F)F)cn2)CC1)c1ccc(Br)cc1 (centres undefined) | n | n | n | n | n | n
C[C@]12c3[nH]c4ccc(Cl)cc4c3CCN1C(=O)[C@@H](CC(=O)NCCc1ccccn1)C[C@@H]2C(=O)N1CCCCC1 | 7.3µM | n | n | n | u | 26µM
SMILES | ELG1 DNA repair | HT1080NT lethal | HT1080 IDH1KD tx | IL-1B inflam inh | DT40 TDP1 CPT | TDP1 cell noCPT
CC(=O)c1cccc(NC(=O)CCc2c(C)nc3c(-c4ccc(F)cc4)c(C)nn3c2C)c1 | x | x | x | x | 2.6µM | u
CCN(Cc1ccccc1)C(=O)c1cc2ccc3cccnc3c2[nH]1 | x | x | x | x | u | 18.4µM
COc1ccc(C)cc1NC(=O)c1cn(C)c(=O)c2cc(OC)c(OC)cc12 | x | x | x | x | n | n
C/C(=N\O)c1ccc(Cl)cc1Cl | n | n | n | n | n | n
N#Cc1ccc(S(=O)(=O)NCC(=O)OCC(=O)N2CCCC2=O)cc1 | n | n | n | n | n | n
CC(=O)c1cccc(-c2cnc3c(NC=O)cc(-c4ccc(F)cc4)cn23)c1 | x | n | u | n | 16µM | u
Cc1ccc(NS(=O)(=O)c2ccc3c(c2)NC(=O)CO3)cc1Cl | n | n | n | n | 18µM | u
CCOc1ccc2nc(NC(=O)CSc3nc4c(c(=O)n(C)c(=O)n4C)n3C(C)C)sc2c1 | 9.2µM | n | n | n | 23.1µM | 14.6µM
O=C(NCC1CCN(c2ccc(S(=O)(=O)N3CCOCC3)cc2)CC1)c1cccc(Cl)c1 | n | n | n | n | u | 11.6µM
CCOc1ccc(NS(=O)(=O)c2cccc(C(=O)N3CCN(C/C=C/c4ccccc4)CC3)c2)cc1 | x | n | n | u | u | 16µM
Cc1ccc(N2CCN(S(=O)(=O)c3ccc(Cl)s3)CC2C)cc1 (centres undefined) | n | n | n | n | n | u
C=CCn1c(SC/C=C/c2ccccc2)nnc1-c1sc(N)nc1C | n | n | n | n | u | 15µM
CCN(CC)C(=S)SCC(=O)c1ccc(Br)cc1 | u | n | n | n | n | 23µM
NC(=O)NCc1cccs1 | n | n | n | n | n | n
Cc1cc(C)cc(Nc2cc(C)nc3nc(-c4ccco4)nn23)c1 | x | x | x | x | 16µM | 9.2µM
CCc1cc2c(=O)c(-c3cnn(-c4ccccc4)c3)c(C(F)(F)F)oc2c(CN(C)C)c1O | n | n | n | n | n | n
CCN(CC)C(=O)Cn1c(=O)n(CCCCCC(=O)NCc2ccccc2Cl)c(=O)c2sccc21 | x | x | x | x | n | n
COc1ccc2[nH]c3c(c2c1)CCN1C(=O)C(CC(=O)NCc2ccco2)C[C@H](C(=O)N2CCCCC2)[C@@]31C (some centres undefined) | n | n | n | n | n | u
Nc1nc(CSC(=S)N2CCN(c3ccccc3)CC2)nc(Nc2ccccc2)n1 | u | n | n | n | 23µM | u
COc1ccc(/C=N/c2c(-c3ccc(OC)cc3)nc3n2CCS3)cc1 | n | n | n | u | u | 16µM
